# Measured values from PubChem BioAssay AID1079 (Emory University Molecular Libraries Screening Center, 2008).
# Entries with a potency or affinity are not part of this list. Calls of active or inactive are those of the source.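 Rule for the calls: active = fitted half-effect concentration IC50 at or below a set limit, with percent of control there 60 or less; inactive = the rest.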
# Biological target: Estrogen receptor (Homo sapiens) (UniProt P03372)
# Assay: ERα–SRC-3 coactivator interaction inhibitors, confirmation, orthogonal assay, biochemical, ELISA, streptavidin-HRP readout (AID 1079)
# Settings: ELISA ERalpha-biotin SRC-3 binding; series mostly up to 50 µM
# Estrogen receptor (Homo sapiens), sequence (P03372 whole entry, looked up): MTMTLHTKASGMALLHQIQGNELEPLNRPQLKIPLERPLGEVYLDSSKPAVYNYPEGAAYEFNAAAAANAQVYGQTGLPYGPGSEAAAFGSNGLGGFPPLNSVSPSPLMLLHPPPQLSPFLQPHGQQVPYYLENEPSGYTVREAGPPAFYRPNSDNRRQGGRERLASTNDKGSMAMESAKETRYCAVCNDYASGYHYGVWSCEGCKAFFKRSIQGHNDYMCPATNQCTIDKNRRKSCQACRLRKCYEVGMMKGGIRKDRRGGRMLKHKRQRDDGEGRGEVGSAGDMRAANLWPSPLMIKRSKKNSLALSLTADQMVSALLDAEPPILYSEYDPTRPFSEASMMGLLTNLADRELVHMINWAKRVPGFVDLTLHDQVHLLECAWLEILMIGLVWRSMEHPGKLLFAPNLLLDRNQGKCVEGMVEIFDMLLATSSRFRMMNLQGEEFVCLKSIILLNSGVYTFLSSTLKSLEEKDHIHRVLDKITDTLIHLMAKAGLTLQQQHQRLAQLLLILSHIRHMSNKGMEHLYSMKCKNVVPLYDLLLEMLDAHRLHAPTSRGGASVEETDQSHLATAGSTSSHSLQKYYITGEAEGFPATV
row,Structure (SMILES),outcome
1,O=C(CCCCCCCn1c(=S)[nH]c2ccccc2c1=O)N1CCN(c2cccc(Cl)c2)CC1,inactive
2,N#Cc1ccc(N2CCN(C(=O)CCCCCn3c(=S)[nH]c4ccccc4c3=O)CC2)cc1,inactive
